The list is not random: actives were taken first. Their share in the collection is about 3.3%.
Smad3 FoxH1 inh = inhibitors of human Smad3 transcription factor binding. 0.29% of 88,000 active. P84022. inhibition, % at 25 µM. AID 630. TR-FRET Smad3/Dy647-FoxH1 peptide binding, europium anti-His;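 active = compounds that reduce the energy-transfer binding signal between the protein and its labelled peptide by more than half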
Target sequence (P84022 whole entry, looked up): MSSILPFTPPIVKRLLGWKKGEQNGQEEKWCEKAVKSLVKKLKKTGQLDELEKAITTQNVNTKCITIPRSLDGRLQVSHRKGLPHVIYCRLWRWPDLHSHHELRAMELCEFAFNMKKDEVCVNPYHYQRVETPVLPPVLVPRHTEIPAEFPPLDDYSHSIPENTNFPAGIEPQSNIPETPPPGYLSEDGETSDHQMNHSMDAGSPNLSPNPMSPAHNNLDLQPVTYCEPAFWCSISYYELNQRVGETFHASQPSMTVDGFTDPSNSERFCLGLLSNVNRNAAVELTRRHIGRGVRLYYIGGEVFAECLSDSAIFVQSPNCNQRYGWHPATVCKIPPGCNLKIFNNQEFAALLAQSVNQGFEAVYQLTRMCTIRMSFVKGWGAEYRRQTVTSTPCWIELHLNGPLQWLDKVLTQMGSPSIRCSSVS
ERa SRC1 pot = ER-alpha (human) coactivator binding potentiation; P03372; TR-FRET ERalpha-LBD/SRC-Cy5 coactivator binding, 2 h; 100 = basal binding, no effect; coactivator binding (% of control), % at 25.6 µM; 1.3% of 86,000 active; in the data active = activity above about 200%;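 note: binding measured in presence of low estradiol as agonist stimulus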
PLK1 kinase inh = PLK1 (human) kinase inhibition. P53350. recombinant PLK1 kinase, TR-FRET peptide phosphorylation. inhibition, % at 10 µM. 0.53% of 97,000 active. AID 619;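 active = inhibition of 50% or more in the single-concentration screen; inactive = inhibition below 50%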
ERb coact inh = ER-beta (human) coactivator binding inhibition; 1.3% of 86,000 active; TR-FRET ER-beta LBD / SRC1-Cy5 peptide binding; receptor agonist-loaded with 1 µM estradiol; inhibition, % at 25.6 µM;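 active = compounds whose percent inhibition of the receptor-coactivator binding signal exceeds about 50% in the single-dose screen, limit read from the data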
PLK1 PBD inh = inhibitors of human Plk1 polo box domain binding | Plk1 PBD phosphopeptide binding, fluorescence polarization | inhibition, %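 (tested at about 20 µM)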 | 0.13% of 97,000 active; in the data active = inhibition above about 34%, passing the limit was not always enough
ERa coact inh = blocks coactivator binding to human estrogen receptor alpha | P03372 | TR-FRET ER-alpha LBD / SRC-1 peptide, estradiol-bound | inhibition, % at 25.6 µM | 1.7% of 86,000 active | AID 629; in the data active = inhibition above about 50%
PLK1 inh conf = confirmation of human PLK1 kinase inhibitors; shares compounds with PLK1 kinase inh; recombinant PLK1 kinase, TR-FRET peptide phosphorylation; inhibition, % at 10 µM; 20% of 210 active;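 active = inhibition at or above 50% in each of two repeat confirmation tests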
TR-FRET interf = Plk1 assay compound interference counter-screen hit | shares compounds with PLK1 kinase inh | Plk1 TR-FRET assay interference, compound added post-reaction | inhibition (interference), % at 10 µM | 210 tested, under 10 active | AID 756;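 active = both duplicate runs show 50% or greater inhibition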
Redox H2O2 DR = counter-screen for Plk1 PBD inhibitors: redox cycling H2O2 generation; 120 tested, under 10 active; shares compounds with PLK1 PBD inh; DTT; EC50, µM; call rule not given here
Hits are given with their value; [ ] = dose if it differs, or a comment.

O=[N+]([O-])c1ccc(N2CCNCC2)cc1NCC1CCCO1 (centres undefined) was read as PLK1 kinase inh inactive, PLK1 PBD inh 47.2 and Redox H2O2 DR inactive.
For C[C@]12Cc3cnc(-c4ccccc4)nc3C[C@@H]1CC[C@H]1[C@H]2CC[C@@]2(C)[C@H]1CC[C@]2(C)O the results were Smad3 FoxH1 inh inactive.
Cc1ccc2c(c1)CC1(CN2C)C(=O)NC(=O)N(c2ccccc2C)C1=O (centres undefined) was read as Smad3 FoxH1 inh inactive, ERa SRC1 pot inactive, PLK1 kinase inh inactive, ERb coact inh inactive, PLK1 PBD inh 40.1, ERa coact inh inactive and Redox H2O2 DR inactive.
CC(C)[C@]1(O)[C@@H](OC(=O)c2ccc[nH]2)[C@@]2(O)[C@@]3(C)C[C@]4(O)O[C@@]5([C@H](O)[C@@H](C)CC[C@@]35O)[C@@]2(O)[C@@]41C was read as Smad3 FoxH1 inh inactive.
COc1ccc2[nH]c(C)c(CCN3CCC(=O)C(C)C3C)c2c1 (centres undefined) was read as Smad3 FoxH1 inh inactive, ERa SRC1 pot inactive, PLK1 kinase inh 82.7, ERb coact inh 63.6[fluorescence artefact?], PLK1 PBD inh inactive, ERa coact inh inactive, PLK1 inh conf inactive and TR-FRET interf inactive.
Screening CN1C(=O)N(C)C(=O)C2(Sc3ccccc3C2=O)C1=O returned Smad3 FoxH1 inh inactive, ERa SRC1 pot inactive, PLK1 kinase inh inactive, ERb coact inh inactive, PLK1 PBD inh 57.2, ERa coact inh inactive and Redox H2O2 DR inactive.
`Cc1c([C@@H](C)[C@H]2NC[C@H](C)C[C@@H]2O)ccc2c1C[C@@H]1[C@@H]2CC=C2C[C@@H](O)CC[C@@]21C` gave Smad3 FoxH1 inh inactive.
COC(=O)[C@@H]1[C@@H](C(=O)OC)C2(c3ccccc3-c3ccccc32)N(c2ccc(Cl)cc2)N1C#N was read as Smad3 FoxH1 inh inactive, ERa SRC1 pot inactive, PLK1 kinase inh inactive, ERb coact inh inactive, PLK1 PBD inh inactive and ERa coact inh inactive.
For O=S(=O)(NCCO)c1cc[c]([Sb](=[O])([OH])[OH])cc1 the results were Smad3 FoxH1 inh inactive.

Assay outcomes: PubChem BioAssay, several laboratories
